Several values for one entry are separate records, joined by “and”; a condition that tells them apart may be missing. Equal values may be shown once. Where a name gives a salt, the structure may show the parent alone. Values without a mark were called inactive.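 How the source made its calls: active = log2 fold change beyond 2 SD from the library mean after excluding viability outliers; inactive = within 2 SD.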
Molecular target: PARP1 L713F-nLuc biosensor (HCT116) (UniProt P09874)
Assay: PARP1 L713F-nLuc/akaLuc ratio relative to DMSO control (biosensor stabilization) (fold change); higher = more PARP1 biosensor stabilization (target engagement / stabilizer), active = hit call of the paper
Conditions: stock concentration (mM; final µM = stock mM x 1): 10; 24 h

Sequence of PARP1 L713F-nLuc biosensor (HCT116) (P09874 whole entry L713F, looked up): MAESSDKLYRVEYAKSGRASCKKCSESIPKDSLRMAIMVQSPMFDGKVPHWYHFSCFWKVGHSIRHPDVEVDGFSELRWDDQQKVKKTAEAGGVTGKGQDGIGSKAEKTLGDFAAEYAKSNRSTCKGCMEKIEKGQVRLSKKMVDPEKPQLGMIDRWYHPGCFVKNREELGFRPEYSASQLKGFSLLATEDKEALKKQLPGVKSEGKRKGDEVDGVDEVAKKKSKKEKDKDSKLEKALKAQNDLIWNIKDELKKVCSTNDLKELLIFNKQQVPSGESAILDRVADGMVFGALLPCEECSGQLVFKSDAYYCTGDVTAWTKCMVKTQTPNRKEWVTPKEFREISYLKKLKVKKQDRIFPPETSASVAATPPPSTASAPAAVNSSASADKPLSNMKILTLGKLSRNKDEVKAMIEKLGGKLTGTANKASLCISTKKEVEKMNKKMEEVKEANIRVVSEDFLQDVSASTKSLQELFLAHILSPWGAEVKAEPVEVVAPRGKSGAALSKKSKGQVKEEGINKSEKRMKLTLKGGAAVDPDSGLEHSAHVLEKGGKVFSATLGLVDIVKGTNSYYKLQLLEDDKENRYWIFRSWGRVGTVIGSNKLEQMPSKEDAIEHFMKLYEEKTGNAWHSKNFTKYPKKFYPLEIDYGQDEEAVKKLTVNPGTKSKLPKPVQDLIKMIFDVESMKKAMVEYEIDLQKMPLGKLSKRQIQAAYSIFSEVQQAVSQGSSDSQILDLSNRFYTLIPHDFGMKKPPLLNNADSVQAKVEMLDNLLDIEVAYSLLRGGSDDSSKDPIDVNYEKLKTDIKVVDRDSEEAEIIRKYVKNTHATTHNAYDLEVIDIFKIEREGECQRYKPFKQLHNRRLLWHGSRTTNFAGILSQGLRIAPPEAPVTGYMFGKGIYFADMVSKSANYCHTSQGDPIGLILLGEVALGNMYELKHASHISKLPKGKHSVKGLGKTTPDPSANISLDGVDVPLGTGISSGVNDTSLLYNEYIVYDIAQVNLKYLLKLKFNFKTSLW

| Structure (SMILES) | PARP1 L713F-nLuc/akaLuc ratio |
| --- | --- |
| Cn1cccc1/C=C1\C(=O)NC(=O)c2ccccc21 | 3.34 (active) |
| Nc1ccn([C@@H]2O[C@H](CO)[C@@H](O)C2(F)F)c(=O)n1 [Gemcitabine] | 0.416 |
| Cc1cn(CCN2CCN(c3ccccc3-c3cc(C#N)cc(C(=O)NCCCN4CCCC4)c3)CC2)c2ccccc12 | 0.612 |
| CCc1cc2c(cc1N1CCC(N3CCOCC3)CC1)C(C)(C)c1[nH]c3cc(C#N)ccc3c1C2=O | 2.06 |
| C[C@]1(O)C[C@@H](c2nc(-c3ccc4ccc(-c5ccccc5)nc4c3)c3c(N)nccn32)C1 [Linsitinib (OSI-906)] | 0.715 |
| NC(=O)C1CCN(CC(=O)Nc2ccc(Br)cc2)CC1 | 0.965 |
| O=c1sn(-c2cccc3ccccc23)c(=O)n1Cc1ccccc1 [Tideglusib] | 1.22 |
| CCCCOc1ccc(CC(=O)NO)cc1 [Bufexamac] | 1.03 |
| FC(F)c1nc2ccccc2n1-c1nc(N2CCOCC2)nc(N2CCOCC2)n1 | 0.962 |
| Nc1nc(=O)n([C@H]2C[C@H](O)[C@@H](CO)O2)cc1F [5-Fluoro-2'-deoxycytidine] | 0.559 |
| CCN(c1cc(-c2ccc(CN3CCOCC3)cc2)cc(C(=O)NCc2c(C)cc(C)[nH]c2=O)c1C)C1CCOCC1 [Tazemetostat] | 0.962 |
| C#Cc1cccc(Nc2ncnc3cc(OCCOC)c(OCCOC)cc23)c1 [Erlotinib] | 0.565 |
| CCn1c(C(=O)N(C2CC2)C2CC2)cc2c3c(ncn3C)c(Nc3cc(C)n(C)n3)nc21 | 1.01 |
| CCCCCCCc1ccc(CCc2cccc(O)c2C(=O)O)cc1 | 0.768 |
| CCN(CC)Cc1cc(Nc2ccnc3cc(Cl)ccc23)ccc1O [Amodiaquine (dihydrochloride dihydrate)] | 0.819 |
| N#Cc1c(-c2ccccc2)cc(-c2cc(Br)ccc2O)[nH]c1=O | 0.708 |
| O=C(Nc1ccnc(NC(=O)C2CC2)c1)c1c(Cl)cccc1Cl | 1.13 |
| CS(=O)(=O)c1ccc(-c2nnc(/C=C/c3nnc(-c4ccc(C#N)cc4)o3)n2-c2ccccc2Cl)nc1 | 0.886 |
| O=C(Nc1cccnc1)N1CCC(Cc2cccc(Oc3ccc(C(F)(F)F)cn3)c2)CC1 | 0.451 |
| O=C(Nc1ccc(-c2ccnc(Nc3ccc(N4CCOCC4)cc3)n2)cc1)C1CCCN1 (centres undefined) | 0.659 |

| Structure (SMILES) | PARP1 L713F-nLuc/akaLuc ratio |
| --- | --- |
| COc1ccc2c(c1O)OC(C)(C)c1c-2ccc2c1C(=O)N(c1ccc(C(=O)c3ccccc3)cc1)C2=O [Ampkinone] | 1.18 |
| Cc1cc(F)c(C(=O)Nc2cccc(-c3nncn3C(C)C)n2)cc1-n1cnc(C2CC2)c1 [Selonsertib (GS-4997)] | 0.908 |
| CN1CCCN(C(=O)c2cccc(-c3ccc(/C=C4/C(=O)Nc5ccc(Cl)cc54)o3)c2)CC1 [CX-6258 (hydrochloride)] | 0.53 |
| CC(C)(O)CC(=O)NCCn1ccc2ncnc(Nc3ccc(Oc4cccc(C(F)(F)F)c4)c(Cl)c3)c21 | 0.662 |
| CN(C)Cc1ccc(-c2nc3cccc4c3n2CCNC4=O)cc1 | 8.09 (active) |
| CO[C@@H](C(=O)N1Cc2[nH]nc(NC(=O)c3ccc(N4CCN(C)CC4)cc3)c2C1)c1ccccc1 | 0.781 |
| CC(CC(=O)C[C@@H](C)[C@H]1CC(=O)[C@@]2(C)C3=C(C(=O)C[C@]12C)[C@@]1(C)CCC(=O)C(C)(C)[C@@H]1C[C@@H]3O)C(=O)O (some centres undefined) [Ganoderic acid D] | 0.929 |
| Cn1cc(C(N)=O)ccc1=O [Nudifloramide] | 0.909 |
| O=c1c(O)c(-c2ccc(O)c(O)c2)oc2cc(O)ccc12 [Fisetin] | 0.701 |
| O=c1[nH]c(=O)n([C@H]2C[C@H](O)[C@@H](CO)O2)cc1F [Floxuridine] | 0.549 |
| CCCCCCCCCCCCCC(=S)NCCCC[C@H](NC(=O)OCc1ccccc1)C(=O)Nc1ccccc1 [Thiomyristoyl] | 1.08 |
| Cc1cc(Nc2cc(CN3CCOCC3)c3nc(C)c(Cc4ccc(Cl)cc4F)n3n2)n[nH]1 [Gandotinib] | 1.75 |
| N#Cc1ccc(-c2csc(NN=C3CCCC3)n2)cc1 [Remodelin (hydrobromide)] | 0.897 |
| O=C(c1cncc(Br)c1)N1CCC(N2CCCC2)CC1 | 1.73 |
| C[C@@H]1C[C@H]2[C@@H]3CCC4=CC(=O)C=C[C@]4(C)[C@@]3(F)[C@@H](O)C[C@]2(C)[C@@]1(O)C(=O)CO [Dexamethasone (DHAP)] | 1.03 |
| COc1cc2c(NC3CCN(C4CCCCC4)CC3)nc(N3CCCN(C(C)C)CC3)nc2cc1OCCCN1CCCCC1 | 0.886 |
| COc1ccc(S(=O)(=O)Nc2cc(-c3csc(C#N)c3)ccc2C)cc1 | 1.24 |
| Nc1cc(F)ccc1NC(=O)/C=C/c1cnn(C/C=C/c2ccccc2)c1 | 0.76 and 0.99 |
| C#Cc1cccc(Nc2ncnc3cc4c(cc23)OCCOCCOCCO4)c1 [Icotinib] | 0.808 |
